This is part of a sample that, as a whole, favours compounds with a hit. Of some 83,000 tested, about 20% had one in any assay.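 Note: values are percent growth. 100 is the growth of untreated cells, values between 100 and 0 indicate rising inhibition; between -100 and 0 indicates cell death.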 Calls of active or inactive are those of the source.

For the assay, the system named is NCI-H23 lung. Kind of assay: NCI-60 one-dose screen, 48 h (100 = growth as untreated, 0 = no growth, -100 = all killed). The following applies: 10 µM unless noted. The method, then:
Growth inhibition of the NCI-H23 human Non-Small Cell Lung tumor cell line is measured as a screen for anti-cancer activity. Cells are grown in 96 well plates and exposed to the test compound for 48 hours. Compounds are tested at a single concentration, which is 10^-5 M for most compounds. The reported endpoint is percent growth (GI% or GIPRCNT), where numbers from 0 - 100% represent growth inhibition, and numbers from -100% - 0 represent cell death. For example, a value of 40 represents 60% growth inhibition. A value of 0 means no net growth occurred over the course of the experiment. A value of -40 indicates 40% of cells at the beginning of the experiment died by the end of the experiment. A value of -100 means all cells are dead at the end of the experiment.
NCI-60 Human Tumor Cell Lines Screen was performed using the standard one-dose NCI protocol, which is described in more detail at https://dtp.cancer.gov/discovery_development/nci-60/default.htm.
Compounds with GIPRCNT values below 10 were considered active. Activity score was based on GIPRCNT using the following formula: […]
Score is 0 for GIPRCNT values of 100 or above, 50 for GIPRCNT values of 0, and 100 for GIPRCNT values of -100.
`CSc1ccccc1NP1(=O)OCC(C)([N+](=O)[O-])CO1` (stereo not given): the growth is 106% (inactive).
The value for `CC12CC[C@H](O)C=C1/C(=N/O)CC1C2CCC2(C)C1CC[C@@H]2O` (stereo not given in full) was 103% (inactive); that for `CC(C)CCC[C@@H](C)[C@H]1CC[C@H]2[C@@H]3CC=C4C[C@@H](OC(=O)Cc5ccc(N(CCCl)CCCl)cc5)CC[C@]4(C)[C@H]3CC[C@]12C` was 107% (inactive).
In the case of `O=[N+]([O-])c1ccc(F)c([N+](=O)[O-])c1F`, the growth was 111% (inactive).
The value for `Cc1cc(NC(=O)NCCOc2ccc(N3C(N)=NC(N)=NC3(C)C)cc2Cl)ccc1S(=O)(=O)F` was 40.2% (inactive); that for `O=C(CF)N(O)c1ccc(/C=C/c2ccccc2)cc1` was 60.7% (inactive).
The value for `[Br][Pb]([c]1ccccc1)([c]1ccccc1)[c]1ccccc1` was -88.8% (active); that for `CCCCNCCc1ccccn1` was 99.9% (inactive); that for `N#CC1=C(N)Oc2cc3c(cc2C1c1cccs1)OCO3` (stereo not given) was 15.2% (inactive).
Take `N#[N+]c1cnc([O-])[nH]c1=O`: the growth was 26.9% (inactive).
Take `CCCCCN(CCCCC)CC(O)c1ccc(C)c(Cl)c1` (stereo not given): the growth was 89.3% (inactive).
The value for `[O]=[Sn]([CH]1CCCCC1)[CH]1CCCCC1` was -93.5% (active).
The value for `Cc1nnc([S-])s1.[Au+].c1ccc([PH+](c2ccccc2)c2ccccc2)cc1` was 12.2% (inactive); that for `CC(=O)O[C@H]1C[C@H](O[C@H]2[C@@H](O)C[C@H](O[C@H]3[C@@H](O)C[C@H](O[C@H]4CC[C@@]5(C)C(CCC6C5C[C@@H](O)[C@]5(C)[C@@H](C7=CC(=O)OC7)CC[C@]65O)C4)O[C@@H]3C)O[C@@H]2C)O[C@H](C)[C@H]1O[C@@H]1O[C@H](CO)[C@@H](O)[C@H](O)[C@H]1O` (stereo not given in full) was -64.1% (active).
Turning to `C=CCN1C(=O)C(CC)(CCC(C)C)C(=O)NC1=S` (stereo not given), the growth was 105% (inactive).
Turning to `O=C(N/N=C/c1ccc(N(CCCl)CCCl)cc1)c1cc(=O)[nH]c(=O)[nH]1`, the growth is 79.7% (inactive).
The value for `ClCCN(CCCl)c1ccc(/C=C\c2ccnc3ccccc23)cc1` was 61.6% (inactive).
The value for `COc1cc(C2CC(=O)Nc3nc(N)[se]c32)cc(OC)c1OC` (stereo not given) was 102% (inactive); that for `C[CH2][Pb]([CH2]C)([CH2]C)[O]C(=O)c1ccc(N)cc1` was 51.2% (inactive).
Turning to `COc1cc(NCCCCCN=C(N)N)c2ncccc2c1`, the growth was 4.89% (active).
Consider `NS(=O)(=O)c1nc[nH]c1[N+](=O)[O-]`, for which the growth was 99.8% (inactive).
For `COc1ccc(C2=NN(c3ccccc3)C(c3sc(N(CCCl)CCCl)nc3Cl)C2)cc1` (stereo not given), the growth was 76.7% (inactive).
As for `CC1(C)N=C(N)N=C(N)N1c1ccc(CCCCc2ccc(S(=O)(=O)F)cc2)c(Cl)c1`, the growth is 29.8% (inactive).
On to `CC(C)CCC1(CCO)C(=O)NC(=S)NC1=O`, for which the growth is 110% (inactive).
For the compound `CCOc1ccc(C(O)CN(C)Cc2ccccc2)cc1Cl` (stereo not given), the growth was 91.3% (inactive).
`CC1=C(SCCC(=O)OCC(=O)NCCC[Te]c2ccccc2)C(=O)c2ccccc2C1=O`: the growth is -33.6% (active).
On to `CO[C@@H](c1ccccc1Cl)[C@H](C)OC(N)=O`, for which the growth is 93.7% (inactive).
The value for `CC(=O)C1CCC2C3CC=C4CC(OC(=O)Cc5ccc(N(CCCl)CCCl)cc5)CCC4(C)C3CCC12C` (stereo not given) was 96.6% (inactive); that for `CN1CC2CCC(C1)C2=O` was 106% (inactive); that for `CC(=O)[O][Hg][c]1nc2c(c(=O)n(C)c(=O)n2C)n1C` was 106% (inactive).
The value for `C[C@@H]1O[C@@H](O[C@H]2CC[C@@]3(C)[C@H](CCC4[C@@H]3C(O)C[C@]3(C)[C@@H](c5ccc(=O)oc5)CC[C@]43O)C2)[C@H](O)[C@H](O)[C@H]1O` (stereo not given in full) was -78.5% (active); that for `O=[N+]([O-])c1cccc([As]=[As]c2cccc([N+](=O)[O-])c2)c1` (stereo not given) was -36.4% (active).
The value for `C[CH2][Pb]([CH2]C)([CH2]C)[O]C(=O)COC` was -2.61% (active); that for `CC1(C)N=C(N)N=C(N)N1c1cccc(C(=O)Nc2cccc(S(=O)(=O)F)c2)c1` was 107% (inactive).
With `CO[C@@H]1[C@H](OC(=O)NC(=O)CCl)CC[C@]2(CO2)[C@H]1[C@@]1(C)O[C@@H]1CC=C(C)C`, the growth is 64.1% (inactive).
The value for `c1ccc(CCN2CCCCC2Cc2ccccc2)cc1` (stereo not given) was 86.2% (inactive).
The value for `COP(=S)(OC)Oc1ccc(SC)c(C)c1` was 97.7% (inactive).
Take `CC12CCC3C(CC=C4CC(O)CCC43C)C1C/C(=C\N1CCOCC1)C2=O` (stereo not given): the growth is 111% (inactive).
Take `COC(C)(C)CCC[C@H](C)C/C=C/C(C)=C/C(=O)OC(C)C`: the growth was 78.7% (inactive).
As to `C[C@]12CC[C@H]3[C@@H](C[C@@H]4N=C(c5ccc(O)cc5)S[C@@]45C[C@H](O)CC[C@]35C)[C@@H]1CC[C@@H]2O`, the growth is 74.7% (inactive).

The record behind these values is PubChem BioAssay (NCI).
